Compounds without any hit were thinned out: in the full panel of roughly 79,000, 15% have a hit. Values without a mark were called inactive. Activity calls are given as the source filed them. Cut-off read from the data, not from the text of the source: active = growth inhibition above about 70%; inactive = the rest.

Test [1] can be described thus: NCI Yeast Anticancer Drug Screen. Data for the rad50 strain (AID 155).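 Note: 0% = growth of vehicle-only cultures of the same strain.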 Conditions: S. cerevisiae rad50 strain growth inhibition; at 50.0 µM; hits give high values. The method, boiled down:
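Growth of the mutant yeast was measured after compound exposure and referenced to vehicle-treated cultures.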

A short description of test [2]: NCI Yeast Anticancer Drug Screen. Data for the mec2-1 strain (AID 157). The settings on record: S. cerevisiae mec2-1 strain, at 50.0 µM, hits give high values. The method, boiled down: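 Compounds were applied to mec2-1 yeast cells. Their growth was then compared with that of vehicle-treated cultures to give growth inhibition.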
Test [3] is described as follows: NCI Yeast Anticancer Drug Screen. Data for the sgs1 mgt1 strain (AID 161).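 Note: 0% = growth of cultures given vehicle only.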 The settings on record: S. cerevisiae sgs1 mgt1 strain, at 50.0 µM, hits give high values. The method, boiled down:
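Percent growth inhibition was derived by comparing compound-exposed mutant yeast with vehicle-exposed cultures. The strain carries alterations in DNA damage repair.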

Test [4] is described as follows: NCI Yeast Anticancer Drug Screen. Data for the cln2 rad14 strain (AID 165).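 Note: 0% = growth equal to vehicle treated cultures.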 The settings on record: S. cerevisiae cln2 rad14 strain, at 50.0 µM, hits give high values. In short, it runs like this: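 Strain: cln2 rad14 yeast, altered in cell cycle control and DNA damage repair. Read-out: growth inhibition vs vehicle.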
The nature of test [5]: NCI Yeast Anticancer Drug Screen. Data for the bub3 strain (AID 167). Conditions: S. cerevisiae bub3 mutant strain, at 50.0 µM, hits give high values. The method, boiled down:
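Whole-cell yeast assay. The mutant strain was incubated with compounds, and growth inhibition was determined by comparison with vehicle-treated cells.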

Test [6] is described as follows: NCI Yeast Anticancer Drug Screen. Data for the mlh1 rad18 strain (AID 175). Conditions: S. cerevisiae mlh1 rad18 strain growth inhibition; at 50.0 µM; hits give high values. The method, boiled down:
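A repair-deficient yeast strain is exposed to test compound, and growth is scored relative to vehicle-treated controls.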

For the molecule `CCCCC/C(C)=C\CBr`, the growth inhibition in test [1] was -7.65%; in test [2], -2.65%; in test [3], -7.1%; in test [4], -22.9%; in test [5], -10.6%; in test [6] it was -3%.

Consider `Oc1ccc(CN=Cc2ccccc2)cc1`, for which the growth inhibition is 0.05% in test [1]; 3.3% in test [2]; -7.05% in test [3]; -14.9% in test [4]; -15.6% in test [5]; -10.1% in test [6].

In the case of `C=C1OC(c2ccccc2NC)=NC12CCCCC2`, the growth inhibition in test [1] was -11.6%; in test [2], -51.5%; in test [3], -9.9%; in test [4], -2.65%; in test [5] it was -14.8%; in test [6] it was -11.2%.

Take `OCC(O)C(OC1OC(CO)C(O)C(O)C1O)c1nn(-c2ccc(F)cc2)c2nc3cc(Cl)c(Cl)cc3cc12` (stereo unspecified): the growth inhibition in test [1] is 13.6%; in test [2], -10.1%; in test [3] it was -26.8%; in test [4], 29.9%; in test [5], 6.45%; in test [6] it was -1.55%.

On to `COC(=O)c1cc(-c2ccccc2Cl)n2c(N)nnc2n1`, for which the growth inhibition is 21.6% in test [1]; -3.1% in test [2]; 32.6% in test [3]; -6.2% in test [4]; -20.3% in test [5]; 7.1% in test [6].

Consider `CN(C(=S)NNC(=O)C1CCC(=O)N1)c1ccccc1` (stereo unspecified), for which the growth inhibition in test [1] was 23.2%; in test [2], -2%; in test [3], 3.3%; in test [4] it was 13.7%; in test [5] it was 21.4%; in test [6] it was 26.9%.

For `COc1cc(C(=O)CCCC(=O)O)cc(OC)c1OC`, the growth inhibition in test [1] was -9.15%; in test [2], 3.4%; in test [3], 19.6%; in test [4], 5.85%; in test [5] it was 16.3%; in test [6], 5.3%.

On to `CC(C)(CCN)[N+](=O)[O-]`, for which the growth inhibition in test [1] was -5.15%; in test [2], 9.15%; in test [3] it was 17.9%; in test [4], -88.3%; in test [5] it was 5.55%; in test [6] it was -2.5%.

On to `Cc1cc(C)c(COCc2c(C)cc(C)cc2C)c(C)c1`, for which the growth inhibition in test [1] was 19%; in test [2] it was 10.1%; in test [3], -0.55%; in test [4] it was -34.1%; in test [5] it was -2%; in test [6], 12.8%.

Consider `NNc1ncnc2ccc(Cl)cc12`, for which the growth inhibition in test [1] is 1.05%; in test [2], -9.15%; in test [3], 11.4%; in test [4], 1.05%; in test [5] it was 5.8%; in test [6] it was 6.5%.

As for `CO[C@H]1C[C@H]2[C@@H]3CCC4=CC(=O)CC[C@]4(C)[C@H]3CC[C@]2(C)[C@@]1(O)C(=O)CO`, the growth inhibition was -7.35% in test [1]; -9.25% in test [2]; -17% in test [3]; -14.9% in test [4]; -11.7% in test [5]; -27.6% in test [6].

On to `Clc1ccccc1Nc1c2ccccc2nc2ccccc12`, for which the growth inhibition in test [1] is 94.5% (active); in test [2], 98.1% (active); in test [3] it was 85.1% (active); in test [4], 96.3% (active); in test [5], 88.7% (active); in test [6] it was 97.7% (active).

`COc1ccc(S(=O)(=O)N(CC(=O)O)c2ccccc2)cc1`: the growth inhibition in test [1] is -19.3%; in test [2] it was -6%; in test [3], -4.35%; in test [4], -6.15%; in test [5] it was -7.75%; in test [6], -0.7%.

For `CC1CCCC(C)C1O` (stereo unspecified), the growth inhibition in test [1] is -19.7%; in test [2] it was -28.1%; in test [3], -13.9%; in test [4], 12.3%; in test [5], -4.6%; in test [6], -14.1%.

Regarding `COC(=O)C(C)CC(=O)c1ccc2ccc3cccc4ccc1c2c34` (stereo unspecified), the growth inhibition was -16.9% in test [1]; -18.4% in test [2]; -2.05% in test [3]; -35.4% in test [4]; 19.4% in test [5]; -4.2% in test [6].

Take `CCOc1ccc(-c2nnc(Nc3ccc(S(=O)(=O)N4CCCCC4)cc3)s2)cc1`: the growth inhibition in test [1] was 10.3%; in test [2], 9.6%; in test [3], 13.7%; in test [4], -38%; in test [5] it was -2.15%; in test [6], 16.7%.

For `CC(C)c1cc(C(F)(F)F)nc(NNc2nc(C(C)C)cc(C(F)(F)F)n2)n1`, the growth inhibition in test [1] was -19.6%; in test [2], -25.1%; in test [3] it was -16.5%; in test [4], -13.2%; in test [5], -15.4%; in test [6] it was -34.1%.

Take `Nc1ccc(Cl)cc1N=Cc1ccccc1[N+](=O)[O-]`: the growth inhibition is 35.5% in test [1]; 13.8% in test [2]; 49.5% in test [3]; -47.5% in test [4]; 17.6% in test [5]; 12.9% in test [6].

Regarding `O=c1[nH]c(=O)n(C2CC(O)C(CO)O2)cc1C#Cc1ccc(F)cc1` (stereo unspecified), the growth inhibition in test [1] was -3.45%; in test [2], 19.2%; in test [3], -15.2%; in test [4], -5.6%; in test [5], 3.85%; in test [6] it was -8.95%.

For `O=C(Nc1ccc(Cl)cc1)c1ccc(C(=O)Nc2ccc(Cl)cc2)cc1`, the growth inhibition was -12.9% in test [1]; -26.4% in test [2]; -20.1% in test [3]; 5.35% in test [4]; -6.4% in test [5]; -24.9% in test [6].

As to `COc1[nH]c2ccccc2c1C=O`, the growth inhibition is 45.1% in test [1]; 30.6% in test [2]; 22.3% in test [3]; 17.1% in test [4]; 11% in test [5]; 24.1% in test [6].

The record behind these values is PubChem BioAssay (NCI).
